Measured values published in PubChem BioAssay (NCATS).
Results filed as inconclusive are left out. Calls of active or inactive are those of the source. The call rests on the fitted dose curve; in most records, active means well fitted cell-killing curve with a large enough effect; inconclusive means small, poorly fitted or top-dose-only effect, or effect the other way; inactive means flat fitted curve, though single readings scatter.

Assay: qHTS assay for cell viability of HEK293 cells (AID 743288); further: nearly all actives have a fitted effect of over 50% in size
Conditions: ATP luminescence (CellTiter-Glo), 18 h, stronger effect = lower value
Procedure, shortened: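 Readout is luciferase-coupled ATP content (CellTiter-Glo luminescence, 30 min room temperature) as a measure of metabolically competent cells. Parental HEK293 cells were plated 5 h or more before compound addition, then treated 18 h at 37 C.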
On the % scale 0 is the no-effect control and ±100 the full control effect.

Row | Compound | max response
1 | CC1(C)C(C=C(Cl)Cl)C1C(=O)OC(C#N)c1cccc(Oc2ccccc2)c1 (centres undefined) | -3.3% (inactive)
2 | CC(C)c1cccc(C(C)C)c1O | -1.26% (inactive)
3 | COP(=S)(OC)Oc1cc(Cl)c(Cl)cc1Cl | -11.5% (inactive)
4 | CCOP(=S)(OCC)Oc1ccc2c(C)c(Cl)c(=O)oc2c1 | -5.48% (inactive)
5 | C[C@]12CCC(=O)C=C1CC[C@@H]1[C@@H]2CC[C@@]2(C)[C@H]1CC[C@]2(C)O | -18% (inactive)

Assay: qHTS assay for cell viability of the p53RE-bla HCT-116 cell line (AID 743292); further: nearly all actives have a fitted effect of over 55% in size
Conditions: p53RE-bla HCT-116 viability, ATP luminescence, 16 h; series mostly up to 95 µM; activity change, negative = cytotoxicity: at the top concentration
Procedure, shortened: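 Readout: CellTiter-Glo luminescence after 30 min RT. Treatment: compounds in DMSO, 16 h, 37 C. Cells: CellSensor p53RE-bla HCT-116, 4,000/well, preincubated 5 h.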

Row | Compound | activity change, negative = cytotoxicity
6 | CC1(C)C(C=C(Cl)Cl)C1C(=O)OC(C#N)c1cccc(Oc2ccccc2)c1 (centres undefined) | -5.71% (inactive)
7 | CC(C)c1cccc(C(C)C)c1O | 4.24% (inactive)
8 | COP(=S)(OC)Oc1cc(Cl)c(Cl)cc1Cl | 6.39% (inactive)
9 | C[C@]12CCC(=O)C=C1CC[C@@H]1[C@@H]2CC[C@@]2(C)[C@H]1CC[C@]2(C)O | 4.46% (inactive)
